# Bioassay records as filed in PubChem.
# Hits are enriched below; roughly 5.4% of the tested compounds scored in any of these assays.
# ALR H2O2 inh: inhibitors of human ALR sulfhydryl oxidase, primary screen, biochemical, H2O2 detection, HRP-luminol luminescence, single point | FAD-linked sulfhydryl oxidase ALR (Homo sapiens), P55789 | purified ALR, DTT oxidation | inhibition, % (no concentration beside the values) | 3.8% of 290,000 active | AID 485317, 2010;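 active = mean replicate inhibition above about 79%, with every replicate also reaching it, limit read from the data; inconclusive = only one of the two criteria met; inactive = mean below limit and not every replicate reaching it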
# PP1 counter: PP1-alpha phosphatase inhibitors, primary screen, counter-screen for PP5 inhibitor project, biochemical, fluorescence, OMFP substrate, single point. purified PP1alpha. inhibition, % at 6.7 µM. 0.9% of 320,000 active;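 active = inhibition above the mean inhibition of all tested compounds plus 3 SD, computed separately for each screening campaign, cut at about 15% in these data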
# CSC inhib: cancer stem cell viability inhibitors, primary screen, luminescence. cancer stem cell-like cells viability. inhibition, % at 7.5 µM. 1.1% of 300,000 active. AID 2717, 2010; in the data active = inhibition above about 75%; inconclusive = no clear call, values can overlap the other calls; tested in HMLE shEcad cells
# Calb FLC: C. albicans growth inhibition with fluconazole, primary screen, CaCi-2 strain, Alamar Blue fluorescence. C. albicans CaCi-2 (fluconazole-resistant clinical isolate) + fluconazole, 48 h. growth inhibition, % (no concentration beside the values). 0.57% of 300,000 active. AID 1979, 2009;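 active = growth inhibition above about 58% in most replicates, limit read from the data, passing the limit was not always enough; inconclusive = exactly half the replicates above a set limit; inactive = most replicates below a set limit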;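 also: all wells also contain fluconazole at 8 µg/ml as a sub-toxic cotreatment; 0% = median of DMSO wells and 100% = median of geldanamycin control wells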
# PP5 primary: PP5 phosphatase inhibitors, primary screen, biochemical, fluorescence. Serine/threonine-protein phosphatase 5 (Homo sapiens), P53041. purified PP5c, OMFP substrate fluorescence. inhibition, % at 6.7 µM. 0.18% of 320,000 active. AID 1987, 2009;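 active = inhibition above the campaign's mean inhibition across all tested compounds plus 3 SD, cut at about 9.5% in these data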;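 also: 0% = DMSO only and 100% = 100 µM cantharidin control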
# Target sequence (P53041 whole entry, looked up): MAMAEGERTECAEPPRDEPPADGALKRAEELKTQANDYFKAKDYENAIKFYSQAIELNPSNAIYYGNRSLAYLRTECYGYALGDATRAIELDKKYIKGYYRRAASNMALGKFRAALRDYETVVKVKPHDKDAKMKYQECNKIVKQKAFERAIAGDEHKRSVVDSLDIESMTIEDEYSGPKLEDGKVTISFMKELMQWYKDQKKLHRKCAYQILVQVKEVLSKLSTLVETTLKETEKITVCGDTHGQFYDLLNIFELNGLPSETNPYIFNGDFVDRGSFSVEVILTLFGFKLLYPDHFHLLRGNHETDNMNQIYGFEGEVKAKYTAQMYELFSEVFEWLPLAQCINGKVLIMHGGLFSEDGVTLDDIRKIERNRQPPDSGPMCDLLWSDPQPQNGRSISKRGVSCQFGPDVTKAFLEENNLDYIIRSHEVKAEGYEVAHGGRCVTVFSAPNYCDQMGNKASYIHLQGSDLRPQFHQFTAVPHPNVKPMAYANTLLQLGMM
# An asterisk follows results filed as active; u = inconclusive; x = no result given.
SMILES,ALR H2O2 inh,PP1 counter,CSC inhib,Calb FLC,PP5 primary
Nc1nc(SCC(=O)Nc2cccc(Oc3ccccc3)c2)n[nH]1,-5.3,1.2,-7.3,-8.8,-2.2
COc1ccc(N2CCN(C(=O)COC(=O)c3ccc(CSC)o3)CC2)cc1,x,-3.9,x,x,1.6
Cc1nnc(SCC(=O)Nc2ccc(Oc3ccccc3)cc2)n1N,28.6,-2.7,-5.1,-0.5,1.1
Cc1cc(NC(=O)CS(=O)(=O)c2c[nH]c3ccccc23)no1,1.3,-1.1,3.3,5.3,-0.7
CCOC(=O)c1c(-c2ccccc2)csc1NC(=O)c1nn(CC)cc1Br,-11.3,0.3,80.2*,2.1,1.2
CCN(CC)c1ccc(NC(=O)CN2CCN(CC(=O)Nc3ccc(F)cc3)CC2)cc1,98.5*,-2.1,-16.0,x,-0.1
Nc1n[nH]c(-c2cccc([N+](=O)[O-])c2)n1,9.4,-0.8,-17.6,92.6*,1.4
COc1ccc(NC(=O)CSc2nnc(-c3ccco3)c(-c3ccco3)n2)cc1OC,90.4*,5.5,8.5,4.7,3.6
Cc1nc2ccc(NC(=O)N3CCN(c4ccccn4)CC3)cc2s1,12.3,-0.3,1.6,-15.8,2.2
COc1ccc(C2C(C(C)=O)=C(O)C(=O)N2c2ccc(O)cc2)cc1 (centres undefined),87.9*,-2.3,-15.5,-4.3,0.5
Cc1cc(C)n2nc(C(=O)N3CCCC(Nc4ccc(C(C)C)cc4)C3)cc2n1 (centres undefined),97.3*,-5.6,-4.9,-10.4,1.9
CCOc1ccc(NC(=O)Nc2ccc3nsnc3c2)cc1,-28.5,-2.5,29.2,-3.8,3.3
N#CC12C(N)=NC3(OCCO3)C1(C#N)C1=C(CCC1)NC2c1ccccc1 (centres undefined),-24.8,-1.9,-9.4,15.3,0.0
Cn1cc(CN2CCC(n3nccc3NC(=O)CCc3ccccc3)CC2)cn1,-5.4,x,-14.5,-22.3,x
O=C1CCC/C(=N/NC(=O)c2sc3ccccc3c2Cl)C1,97.8*,-2.5,9.3,3.9,-0.2
Cn1c(SCC(=O)N=Nc2c(O)[nH]c3ccccc23)nc2ccccc21,-14.9,0.1,-2.1,-9.3,1.0
CCN(CC)CCCNC(=O)CSc1c2c(nc3cc(Cl)ccc13)CCCC2,3.3,1.3,1.8,-25.8,1.4
COCCCN1CC(=O)N2C(c3cccc(OC)c3)c3[nH]c4ccccc4c3C[C@H]2C1=O (some centres undefined),99.5*,2.8,4.1,-11.8,4.2
CC1=Nc2ccccc2/C1=C\c1sc(Nc2ccc(C)cc2)nc1O,x,2.9,84.9*,3.7,3.0
COc1cc([C@@H]2c3cc4c(cc3[C@@H](NC3CCN(Cc5ccccc5)CC3)[C@H]3COC(=O)[C@H]23)OCO4)cc(OC)c1O,x,x,x,101.1*,x
COc1cc([N+](=O)[O-])cc(/C=C2/SC(=S)N(Cc3ccccc3)C2=O)c1O,97.1*,15.5*,92.2*,u,4.7
O=C(COc1ccccc1)Nc1nnc(-c2ccccc2)o1,92.7*,15.4*,-2.2,-6.7,1.3
CCCN1CNc2c(c(=O)[nH]c(=S)n2CCc2ccccc2)C1,91.3*,-1.3,-2.5,-21.0,1.4
Cc1ccc(NC(=O)COC(=O)CSCC(=O)Nc2cc(C)on2)c(C)c1,-6.0,-6.0,-8.3,5.0,-1.8
Cc1ccc(C(=O)N/N=C/c2ccc([N+](=O)[O-])s2)cc1,-10.2,-0.7,-1.2,-3.6,1.8
SMILES,ALR H2O2 inh,PP1 counter,CSC inhib,Calb FLC,PP5 primary
Cc1cc(=O)[nH]c(SCC(=O)Nc2ccc(S(=O)(=O)N3CCOCC3)cc2)n1,x,-0.3,-14.2,0.9,-0.4
Cc1nc(SCC(=O)c2ccccc2)[nH]c(=O)c1Oc1ccc(Cl)cc1,1.5,2.7,-6.0,0.4,-3.0
O=C(N/N=C/c1c(O)n(-c2ccc(Cl)cn2)c(=O)c2ccccc12)c1ccncc1,80.5*,-2.9,-24.7,u,-0.3
CCc1cccc2c(C(=O)CSc3nnc(-c4ccoc4C)n3C)c[nH]c12,-0.1,4.5,6.3,-2.4,0.9
S=C(NCCC(c1ccccc1)c1ccccc1)Nc1cccc(Cl)c1,-3.6,8.1,122.5*,-6.9,3.9
COC(=O)c1ccc(CNC(=O)CNc2cc(C(F)(F)F)ccc2N2CCOCC2)cc1,99.5*,-1.4,7.0,2.5,3.2
CC1CN(C(=O)C(C)N2CCN(c3cccc(Cl)c3)CC2)CC(C)O1 (centres undefined),87.6*,-2.1,5.0,-19.2,-0.2
CNC(=S)N(CCc1c(C)[nH]c2ccc(F)cc12)Cc1ccco1,24.8,-3.1,8.3,-8.3,7.8
Cc1cc([N+](=O)[O-])ccc1-c1ccc(C2Nc3ccccc3C(=O)N2O)o1 (centres undefined),10.3,11.8,131.2*,101.2*,3.5
O=C(Nc1cc(C(F)(F)F)cc(C(F)(F)F)c1)Nc1cnn(-c2ccc([N+](=O)[O-])cc2)c1C(F)(F)F,19.3,-4.5,101.9*,-12.1,-1.3
Clc1ccc(-c2nnc(-c3ccccc3)c(-c3ccccc3)n2)cc1,5.0,-2.9,85.2*,-26.9,-0.1
Cc1cccc(NC(=O)COC(=O)c2cc(C)oc2C)c1,-2.1,2.2,11.8,-36.4,3.3
Cc1ccc(C(=O)NCc2ccccn2)cc1S(=O)(=O)N1CCCCC1,-11.8,-0.5,-7.5,-5.0,2.6
Cc1ccccc1OCCC(=O)OCC(=O)Nc1ccc2[nH]c(=O)[nH]c2c1,-3.6,-5.5,1.7,6.6,-1.7
O=[N+]([O-])c1c(NCCCO)cc(SCc2ccco2)c2nonc12,3.1,1.5,1.7,-1.2,-1.4
COc1cc(/C=N/NC(=O)CC2(C)OCCO2)cc(Br)c1O,70.6,-2.8,-5.8,u,3.4
O=C(Oc1ccc(=O)n(-c2ccccc2)n1)c1cccc(Cl)c1,14.3,-2.0,x,6.7,-0.1
CCCCNc1c(-c2ccc(SC(C)CC)c(OC)c2)nc2ccc(Cl)cn12 (centres undefined),3.2,x,55.9,x,x
CCOC(=O)/C(=N\Nc1ccccc1Cl)N1CCN(C)CC1,98.2*,-9.9,x,-3.3,0.2
CCO[C@H]1OC(C(=O)N2CCN(Cc3ccc4c(c3)OCO4)CC2)=C[C@@H](c2ccc(C(F)(F)F)cc2)[C@@H]1CCCO,-0.6,8.1,10.9,3.0,-5.4
COc1ccc(SC[C@H](C)CN2CC[C@H](NC(=O)OCc3ccccc3)CCC2=O)cc1,u,x,19.8,x,x
COc1ccc(-c2nc(CSCC(=O)NCCC3=CCCCC3)c(C)o2)cc1OC,100.3*,-3.8,-6.0,2.7,-5.4
COc1ccc(-c2cc(=O)c3c(OC)c(OC)c(OC)c(OC)c3o2)cc1OC,x,-5.2,-9.6,x,0.6
CC1=[N+](C)c2ccc3ccccc3c2C1(C)C,-45.9,-2.7,102.8*,22.7,3.1
O=C(NCc1cccnc1)C(=O)C1C(=O)Nc2ccccc21 (centres undefined),22.2,1.1,-15.9,8.6,-0.3
Cc1ccc(NC2CCCN(C(=O)c3c(C)noc3C)C2)cc1C (centres undefined),95.4*,-3.8,-0.6,3.5,1.6
COc1ccc(C)cc1NC(=O)C1CCCN(S(=O)(=O)c2cnc[nH]2)C1 (centres undefined),46.2,1.9,-9.6,-0.9,-1.6
CCn1nc(NS(=O)(=O)c2cccc3nonc23)c2cc3ccc(C)cc3nc21,91.4*,2.8,9.0,-4.7,2.2
